Sampled rows, rich in hits. Any-hit rate of the full collection: about 6.8%.
Spn MK inh: inhibitors of Streptococcus pneumoniae mevalonate kinase; actives 0.48% (n = 65,000); purified MK, PK/LDH-coupled NADH absorbance 340 nm; inhibition, % at 10 µM;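 active means ranked among the strongest by inhibition in the single 10 µM screen, a fixed top-ranked set picked for dose follow-up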
PMK inhibit: blocks S. pneumoniae phosphomevalonate kinase | purified PMK, PK/LDH-coupled NADH absorbance 340 nm | inhibition, % at 10 µM | actives 0.49% (n = 65,000) | AID 539;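 active means top-ranked compounds by inhibition in the single 10 µM screen, taking a fixed number of the strongest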;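 further: 0% = full reaction with DMSO carrier and 100% = background rate without enzyme reaction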
DPM-DC inhibit: inhibitors of Streptococcus pneumoniae diphosphomevalonate decarboxylase | calls only at 10 µM | purified DPM-DC, PK/LDH coupled NADH fluorescence | actives 0.49% (n = 65,000);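 active means the 320 compounds with the highest percent inhibition in the single-dose primary screen, excluding strongly autofluorescent ones, cut at about 32% in these data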;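 further: kinetic rate of NADH fluorescence loss reporting ADP formed by the decarboxylase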
NADH enzymes: inhibition of NAD/NADH coupling enzymes, library profiling; IC50, µM (doses to about 10 µM), for the others: top-dose inhibition; coupled PK/LDH NADH assays, four targets; actives 0.02% (n = 65,000);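 active means single-dose screening hits from any of four coupled enzyme assays that gave an IC50 when retested across doses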;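 further: the DPM-DC format reads NADH fluorescence rather than 340 nm absorbance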
A340 absorber: compounds absorbing at 340 nm; compound absorbance at 340 nm, fold over control; fold change at 10 µM; 65,000 tested, under 10 active;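 active means at 10 µM dose, initial 340 nm absorbance at least 2 fold that of control wells; inactive means change under 2 fold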;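 further: initial absorbance extrapolated from kinetic A340 decline of NADH oxidation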
Autofluor 339: intrinsic fluorescence of library compounds, ex339/em460 – biochemical, MLSMR library, data from DPM-DC assay, artefact control, profiling panel | fluorescence fold increase at 10 µM | actives 5.5% (n = 65,000) | compound autofluorescence, ex339/em460 nm, NADH buffer; stronger effect = higher value; 1 = no-compound wells, NADH background;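 active means at 10 µM, mean starting fluorescence two-fold or more over control wells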;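 further: signal is the first read of a kinetic run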
* = called active by the depositor; i = inactive; . = no result shown; + = active, no number.

SMILES	Spn MK inh	PMK inhibit	DPM-DC inhibit	NADH enzymes	A340 absorber	Autofluor 339
CCOC(=O)N1CCC(=C2c3ccc(Cl)cc3CCc3cccnc32)CC1	3	5	i	2%	1	1
COC(=O)CSc1nc(-c2cccs2)ccc1C#N	9	3	.	6%	1.1	2.3*
COc1cc(-c2c(C#N)c(N)nc3c2c(C)nn3-c2ccc(C)c(C)c2)cc(OC)c1OC	0	3	.	2%	1.1	3.8*
O=C(Nc1cccc(-c2cn3cccnc3n2)c1)c1ccc(Br)o1	2	13	.	8%	1.1	5.2*
CCCC(=O)Nc1cc(-c2cn3cccnc3n2)ccc1OC	0	13	.	7%	1.1	4.5*
CSc1nc(N(CCO)CCO)c2sc3nc(-c4ccco4)c4c(c3c2n1)CCC4	12	0	.	6%	1.1	2.3*
c1ccc2c(c1)NC(c1ccncc1)n1c-2nc2ccccc21 (configuration not stated)	6	2	i	5%	1.1	1.5
CCOC(=O)c1[nH]c2ccc(OC)cc2c1N=CN(C)C	4	0	i	2%	1.1	2.8*
CCn1c(=N)c(C(=O)NCc2cccnc2)cc2c(=O)n3cccc(C)c3nc21	10	15	.	13%	0.99	3.7*
COc1ccccc1N1CCN(C(=O)CSc2nc(C)c(Cc3ccccc3)c(=O)[nH]2)CC1	10	5	i	5%	1	1.1
O=C(COc1ccccc1)NC(Cc1c[nH]c2ccccc12)C(=O)O (configuration not stated)	23	0	i	8%	1	1.1
O=C(O)c1cc2n(n1)C(C(F)(F)F)CC(c1ccco1)N2 (configuration not stated)	3	2	i	2%	1.1	1.1
Cc1cc(N2CCN(C)CC2)nc2ccc(NC(=O)c3ccc4c(c3)OCO4)cc12	9	0	i	4%	1.1	1.1
N#Cc1nc(-c2cccc3ccccc23)oc1N1CCCCC1	6	13	.	10%	1	3.7*
O=C(CSc1ccc2nnc(-c3ccccn3)n2n1)N1CCN(c2ccccc2)CC1	8	3	i	4%	1.1	1
CCn1c(=O)c2c(nc(SCc3ccccn3)n2C)n(C)c1=O	16	12	i	9%	1	1.1
O=C(NCc1cccs1)c1cnn2cccnc12	4	0	i	6%	1.1	2.1*
CCOC(=O)c1ccccc1NC(=O)CC(C)CC(=O)O (configuration not stated)	0	9	i	3%	1	1.1
Cc1cc(C)n2cc(CSCc3ccco3)nc2n1	0	19	i	5%	0.98	1.4
CCCN(CCC)CCNC(=O)C(NS(=O)(=O)c1ccc2c(c1)CCC(=O)N2)c1ccccc1 (configuration not stated)	3	12	i	3%	1	1
CCN1CCN(C(=O)CS(=O)(=O)Cc2nc(-c3ccc(C)cc3)oc2C)CC1	0	0	i	0%	1	1.1
CCOC(=O)c1c(NC(=O)c2noc3c2CCCC3)sc2c1CCCC2	8	10	i	11%	1	1.2
Cc1ccc(C2Nc3ccccc3C(=O)N2Cc2ccco2)cc1 (configuration not stated)	8	6	.	7%	1	4*
NC(=O)c1oc2ccccc2c1NC(=O)c1ccco1	3	0	i	1%	1.1	1.1
CN1CCN(c2nc3c(c(=O)n(C)c(=O)n3C)n2Cc2cccc3ccccc23)CC1	+	3	i	5%	0.98	1
SMILES	Spn MK inh	PMK inhibit	DPM-DC inhibit	NADH enzymes	A340 absorber	Autofluor 339
COCCCn1cnc2oc3nc4ccccc4nc3c2c1=O	0	3	i	5%	1.1	3.2*
FC(F)(F)c1cccc(N2CCN(Cc3ccoc3)CC2)c1	50*	12	i	21%	1.1	1.1
CCOc1ccc(OCc2ccc(C(=O)OCc3ccccn3)o2)cc1	7	7	i	9%	1	0.89
CCCC(=O)Nc1ccc2oc(-c3ccc(OC)c(Br)c3)nc2c1	7	11	.	9%	1	3.7*
O=C(NCCc1ccccc1F)[C@@H]1CSC2c3ccccc3C(=O)N21 (some centres not stated)	5	9	i	5%	1	1.1
CC(C)C(=O)Nc1cccc(-c2nc3ccccc3o2)c1	8	6	i	6%	0.99	1.1
Cc1nn(C)c(C)c1NC(=O)CSc1nc(-c2ccccc2F)nc2c1cnn2-c1ccccc1	0	18	i	10%	1	2.1*
Cc1ccc2c(n1)sc1c(N)ncnc12	9	14	i	15%	1	2.1*
CCn1c(=N)c(C(=O)OC)cc2c(=O)n3ccccc3nc21	6	17	.	12%	1	3.7*
O=C(NC1CCCCC1)c1cc(-c2ccco2)on1	0	17	i	6%	0.98	1.1
Cc1cc(NC(=O)Cn2cnc3c2c(=O)n(C)c(=O)n3C)n(-c2ccccc2)n1	0	13	i	11%	0.98	1.1
CCn1nc(NC(=O)c2ccccn2)c2cc3cc(C)ccc3nc21	9	12	i	14%	1.1	3*
c1csc(-c2ccc3ccccc3n2)c1	7	13	i	13%	1.1	2.6*
CCc1ccc2[nH]c(=O)c(C(c3nnnn3CCOC)N3CCN(c4ccccc4)CC3)cc2c1 (configuration not stated)	13	15	i	14%	1.1	1.6
Cc1cc(C(=O)NCC2CCCO2)n(-c2ccccc2)n1 (configuration not stated)	13	20	i	11%	1.1	1.1
COC(=O)c1sc2ccccc2c1N	6	7	.	7%	1.1	2.1*
O=c1oc2c(CN3CCOCC3)c(O)c(Cl)cc2c2c1CCC2	6	9	.	8%	1.1	3.8*
Cc1ccc2nc3c(cc(C#N)c(=O)n3CC3CCCO3)c(=O)n2c1 (configuration not stated)	8	14	.	11%	1.1	3.8*
O=C(/C=N/O)NCc1ccncc1	1	15	i	3%	0.99	1
COc1cc(OC)cc(C(=O)N2CCN(Cc3ccccc3C(F)(F)F)CC2)c1	50*	0	i	17%	1.1	1.1
O=C(c1cccn2c(=O)c3cc(Cl)ccc3nc12)N1CCOCC1	1	13	.	2%	1.1	3.3*
CCOC(=O)Cn1c(=O)oc2cc(S(=O)(=O)N3CCc4ccccc43)ccc21	0	7	i	3%	1.1	1.1
CCOC(=O)C(NC(=O)c1ccccc1)=C1C=C(C)OC(C)=C1	5	5	i	3%	1.2	1.1
Cc1nc(Sc2nnnn2C)c2c3c(sc2n1)CCC3	11	10	.	11%	1.1	2.1*
CCC1CCc2c(sc(NC(=O)c3ccoc3C)c2C(N)=O)C1 (configuration not stated)	0	0	.	0%	1.1	2.1*
